Our source for the growth values is PubChem BioAssay (NCI).

The panel holds about 83,000 compounds, 20% with a hit somewhere; the sample as a whole holds those more often.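 Method: cells in 96-well plates; compound added at one concentration; 48 h incubation; percent growth measured; values under 10 scored active.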 Active and inactive are the calls of the source.

This test concerns HL-60(TB) leukemia. As to the kind of experiment: NCI-60 one-dose screen, 48 h (100 = growth as untreated, 0 = no growth, -100 = all killed). Conditions: 10 µM unless noted.
For `NS(=O)(=O)c1ccc(Nc2nc(N/N=C/c3ccc([N+](=O)[O-])cc3)nc(Nc3ccccc3)n2)cc1`, the growth was 35% (inactive).

For the compound `CC1=N[C@@H]2CN(C(=O)OC(C)(C)C)C[C@@H]2n2c1cc1ccccc1c2=O`, the growth is 99.9% (inactive). For `O=C(c1cccc(F)c1)n1ccc2cc(NC(=S)Nc3cccnc3)ccc21` the value was 85.8% (inactive); for `COc1ccc([C@@H]2c3[nH]c4ccccc4c3CC3C(=O)N(C4CCN(Cc5c(F)cccc5F)CC4)CC(=O)N32)c(OC)c1` (some centres undefined), 39.6% [5.26 µM] (inactive).

For `COc1ccc(Oc2ccc(/C=N/NC(=O)CSc3nc4ccccc4c(=O)n3-c3ccc(Cl)cc3)cc2)cc1`, the growth is 104% (inactive). As for `COc1cc(OC)c(/C=C/S(=O)(=O)Cc2ccc(OC)c(NC(=O)CCC(=O)NO)c2)c(OC)c1`, the figure is -10.8% (active); as for `O=C(/C=C/c1cccc(Br)c1)c1cccc(OCCCCOc2cccc(C(=O)/C=C/c3cccc(Br)c3)c2)c1`, 95.3% (inactive). For `CCCNNC(=O)c1ccc(-c2ccc(NC(=O)CCCCCCC(=O)N[C@H](C(=O)N3C[C@H](O)C[C@H]3C(=O)N[C@@H](C)c3ccc(-c4scnc4C)cc3)C(C)(C)C)cc2)cc1` the value was 18.1% (inactive); for `Cc1csc(/N=C(N)/N=C(\N)c2cccnc2)n1`, 65.9% (inactive); for `C#C[C@]1(O)CC[C@H]2[C@@H]3CC=C4c5sc(Nc6cccc(C)n6)nc5CC[C@]4(C)[C@H]3CC[C@@]21C`, -8.95% (active). For `COc1cc(/C=C2/C(=O)Nc3ccc(Cl)cc32)ccc1OCc1ccc(Cl)cc1` the value was 102% (inactive); for `CNC(=O)c1cc(Oc2ccc3c(c2)sc2nc(-c4ccc(N(C)C)cc4)cn23)ccn1`, 5.28% (active). As for `CC(C)(C)CC(C)(C)n1nnnc1C(Nc1ccccc1)c1cc2cccc3ccc4cccc1c4c32` (centres undefined), the growth was 101% (inactive). For `CC(=O)Nc1ccc(NC(=O)Nc2cccc(-c3nc(-c4ccc(NC(=O)c5cccnc5)cc4Cl)no3)c2)cc1C(F)(F)F` the value was -39.1% (active); for `COC(=O)C[Se]C(=O)Cc1c(C)n(C(=O)c2ccc(Cl)cc2)c2ccc(OC)cc12`, -20.9% (active); for `NS(=O)(=O)c1ccc(Nc2nc(SCC(=O)c3ccc(Cl)cc3)nc3ccccc23)cc1`, 103% (inactive).

With `O=C1/C(=C/C=C/c2ccco2)SC(=S)N1Cc1ccccc1`, the growth was 96.9% (inactive).

As for `Cc1ccc(-c2cc(-c3cccc4ccccc34)n3c(n2)nc2ccccc23)cc1`, the growth is 7.27% (active). As to `Brc1ccccc1/C=N/Nc1nc(N/N=C/c2ccccc2Br)nc(N2CCOCC2)n1`, the growth was 80.5% (inactive). Take `CC(=O)C1=NN(c2ccc(Cl)cc2)C(=O)CN1C`: the growth is 105% (inactive).

In the case of `COc1cc2nc(-c3ccc(Cl)cc3)cc(OCCCNCC3CCCO3)c2cc1OC` (centres undefined), the growth is 32.1% (inactive). For `CCOC(=O)c1c(N)c(C#N)cn1Cc1ccc(Cl)cc1Cl` the value was 60.6% (inactive); for `NC(N)=NS(=O)(=O)c1ccc(N=Nc2c(N)nn(-c3ccc([N+](=O)[O-])cc3[N+](=O)[O-])c2N)cc1`, 97.3% (inactive). For `O=C(CCCCCCNC(=O)c1csc(Br)n1)NO` the value was 5.2% (active). For `C#C[C@]1(O)CC[C@H]2[C@@H]3CC=C4c5sc(-c6ccc(OC)cc6)nc5CC[C@]4(C)[C@H]3CC[C@@]21C` the value was 21.1% (inactive); for `Cc1ccc(OCc2occc2C(=O)N2CCOCC2)cc1`, 107% (inactive); for `Cn1cc(-c2cc(N)n3nc(-c4cn(C)c5ccc(Br)cc45)cc3n2)c2cc(Br)ccc21`, 26.7% (inactive). Turning to `CS(=O)(=O)c1ccc(-c2nc3ccccn3c2C=Nc2ccc(Cl)cc2)cc1`, the growth is 59.7% (inactive).

Regarding `COc1cc(/C=C/C(=O)c2ccccc2)ccc1Oc1nc(NCCO)nc(N2CCOCC2)n1`, the growth was 81.6% (inactive). As for `CCC(CC)n1c(=O)c(SC2=NC3C(NN2)N(CC)C(=O)N3CC)c(C(=O)O)c2ccccc21` (centres undefined), the figure is 0.469% (active); as for `O=C1/C(=C/C=C/c2ccco2)SC(=S)N1c1ccccc1`, 51.8% (inactive); as for `C#Cc1nc(/C=C/C(=O)NO)cs1`, -58.7% (active). As for `COc1cc(/C=C2\C(=O)Nc3ccccc32)ccc1OCc1ccc(F)cc1`, the figure is 115% (inactive); as for `CC(C)=CCC[C@](C)(O)[C@H]1CC[C@]2(C)[C@@H]1CC[C@@H]1[C@@]3(C)CC[C@H](N)C(C)(C)[C@@H]3CC[C@]12C`, -24.1% (active). For `CC1=C(C)C(=O)C(Nc2ccc3c(c2)OCCO3)=C(Br)C1=O` the value was -44.2% (active); for `N#C/C(=C\c1ccc(-c2ccc(Cl)cc2Cl)o1)c1ccc(F)cc1`, 95.9% (inactive). Consider `COc1cc(-c2nc(SCCC(C)C)nc(NNC(=O)c3ccncc3)c2C#N)cc(OC)c1OC`, for which the growth was 116% (inactive). As for `C/C(=N/Nc1nc(N/N=C(/C)c2ccc([N+](=O)[O-])cc2)nc(N2CCOCC2)n1)c1ccc([N+](=O)[O-])cc1`, the figure is 92.6% (inactive); as for `Nc1nc(-c2cccc([N+](=O)[O-])c2)c(N=Nc2cccc([N+](=O)[O-])c2)s1`, 118% (inactive).
